Screening data deposited in PubChem BioAssay by Broad Institute.
Rows were chosen to be rich in hits. Some 4% of all compounds tested hit in one or more screens of this group.
RAD52 anneal inh – RAD52 DNA annealing inhibitors, primary screen, biochemical, FRET, single point, set 2; DNA repair protein RAD52 homolog (Homo sapiens), P43351; recombinant RAD52 DNA annealing, FRET fluorescence; inhibition, % at 18.7 µM; 0.46% of 360,000 active; AID 651710, 2012;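 active means every replicate showing at least 50% inhibition; inconclusive means mean inhibition at least 50% but not in every replicate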
AF4-AF9 inh – inhibitors of AF4 peptide binding to AF9, primary screen, biochemical, AlphaScreen, biotin-AF4 peptide, FLAG-AF9, single point; Protein AF-9 (Homo sapiens), P42568; inhibition, % at 10 µM; 0.47% of 350,000 active; AID 651704, 2012;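 active means every replicate reaching a set inhibition limit, whatever the replicate mean, cut at about 25% in these data; inconclusive means mean inhibition reaches that limit but some replicates miss it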;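 further: 0% = plate neutral control median and 100% = total signal loss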
Target sequence (P42568 whole entry, looked up): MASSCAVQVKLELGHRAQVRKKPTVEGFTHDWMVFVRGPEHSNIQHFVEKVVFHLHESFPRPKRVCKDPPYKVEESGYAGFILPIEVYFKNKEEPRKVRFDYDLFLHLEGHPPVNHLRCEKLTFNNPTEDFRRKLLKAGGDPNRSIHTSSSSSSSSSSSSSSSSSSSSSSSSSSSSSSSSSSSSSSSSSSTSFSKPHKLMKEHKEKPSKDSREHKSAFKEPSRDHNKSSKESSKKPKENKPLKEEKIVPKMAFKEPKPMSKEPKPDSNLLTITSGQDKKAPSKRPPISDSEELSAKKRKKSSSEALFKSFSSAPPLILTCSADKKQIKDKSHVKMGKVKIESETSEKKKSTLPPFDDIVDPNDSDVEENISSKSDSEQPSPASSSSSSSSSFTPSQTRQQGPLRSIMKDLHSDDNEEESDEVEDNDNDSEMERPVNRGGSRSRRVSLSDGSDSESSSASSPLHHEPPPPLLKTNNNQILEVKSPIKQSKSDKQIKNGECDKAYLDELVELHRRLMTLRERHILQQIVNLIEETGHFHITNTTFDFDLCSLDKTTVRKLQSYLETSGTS
DENV2 CPE rescue – inhibitors of DENV2 cytopathic effect, primary screen, cell-based, plate reader, single concentration | DENV2-infected cells, cytopathic effect rescue | CPE inhibition, % at 9.99 µM | 1.7% of 350,000 active | AID 651640, 2012; in the data active means CPE inhibition above about 20%, passing the limit was not always enough; inconclusive means no clear call, values can overlap the other calls; tested in BHK-21 cells;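 further: 0% = median of neutral control wells and 100% = median of positive control wells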
FGF22 binding – binders of human FGF22 protein, primary screen, FGF22 synaptogenesis inhibitor project, biophysical, thermal shift, single point | recombinant FGF22 thermal shift, SYPRO orange fluorescence; percent of sucrose octasulfate shift, DMSO zero | activity (Tm shift, normalised), % at 9.99 µM | 1.5% of 340,000 active | AID 651658, 2012;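 active means mean Tm shift, scaled 0 neutral to 100 positive control, at about 1.3% or above, every replicate too, limit read from the data; inconclusive means no clear call, values can overlap the other calls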
ERAP1 HTS inh – human ERAP1 aminopeptidase inhibitors, primary screen, biochemical, single point, plate reader; AID 652197, 2013; 0.15% of 340,000 active; inhibition, % at 10.7 µM; recombinant ERAP1, Leu-AMC fluorescence, 60 min;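 active means mean replicate inhibition of at least 30%, or all replicates individually reaching that 30% level; inactive means mean below 30% and not every replicate reaching it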;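 further: 0% = neutral control wells and 100% = L-leucinethiol positive control wells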
* marks the source's active call; other numbers are inactive results; ? = inconclusive; / = not tested or not shown; ! = repeats disagree.

SMILES | RAD52 anneal inh | AF4-AF9 inh | DENV2 CPE rescue | FGF22 binding | ERAP1 HTS inh
Cc1cccc(C)c1NC(=O)COC(=O)Cc1ccsc1 | -6.4 | -1.8 | 13.6 | 43.3* | -0.8
COc1ccc(-c2nc(NC(C)=O)sc2-c2ccc(OC)cc2)cc1 | 6.3 | -0.6 | -1.8 | 43.5* | 0.9
O=C(NC[C@@H]1CC[C@@H]2[C@@H](CN2S(=O)(=O)c2ccccc2[N+](=O)[O-])O1)C1CCOCC1 | 24.0 | 28.0* | -0.3 | / | 10.9
O=C(NCCCN1CCOCC1)[C@@H]1N[C@@H]2c3ccc(C4=CCCC4)c(=O)n3C[C@@H]2[C@H]1CO | -36.1 | 3.6 | -0.6 | -0.2 | 0.1
C[C@@H]1CN([C@H](C)CO)S(=O)(=O)c2ccc(-c3ccccc3F)cc2O[C@H]1CN(C)Cc1cccnc1 | 20.9 | 6.4 | 5.8 | 0.1 | 1.2
Cc1ccc(S(N)(=O)=O)cc1NC(=O)/C=C/c1ccc2c(c1)OCO2 | -3.8 | -2.1 | -2.7 | 43.5* | 3.9
COc1ccc2c(c1)sc(N)[n+]2Cc1cc(C)cc2cccnc12 | 16.7 | 6.5 | 70.6* | 0.0 | 5.0
CCCN1C[C@@H](C)[C@@H](OC)CN(C)C(=O)c2ccc(NC(=O)c3cccc(OC)c3)cc2OC[C@H]1C | 26.0 | -2.4 | -7.7 | 0.0 | 3.1
COc1ccc(C2N(c3ccc(Cl)cc3)N=C(C(C)=O)N(C)N2C(C)=O)cc1 (centres undefined) | -9.9 | 27.7* | 2.9 | -0.3 | -4.4
COc1ccc2c3c(n(C)c2c1)[C@H](CO)N(C(=O)Nc1ccccc1F)CC31CN(C)C1 | / | 14.5 | 86.0* | 0.1 | /
O=C(NC1CCCCC1)N[C@H]1C=C[C@H](CC(=O)N2CCOCC2)O[C@H]1CO | -7.5 | 0.8 | 15.3 | 0.0 | 0.1
CCC(=O)Nc1ccc2c(c1)C(=O)N(C)[C@H]1CC[C@H](CC(=O)N[C@H](C)c3ccccc3)O[C@@H]1CO2 | -2.9 | -2.3 | -7.6 | 0.0 | 2.3
Cn1c(=O)c(C(=O)CSc2ccccc2)c(N)n(Cc2ccccc2)c1=O | -8.2 | -10.3 | 10.3 | 43.0* | 1.6
CC(=O)Nc1cccc(NC(=O)Nc2ccc(C)c(Cl)c2)c1 | -15.2 | -0.7 | 7.0 | 42.6 | -2.0
O=C(Cc1ccncc1)Nc1ccc2c(c1)[C@H]1C[C@H](CC(=O)N3CCCCC3)O[C@@H](CO)[C@H]1O2 | -10.2 | 1.7 | 1.0 | / | 1.1
Cc1[nH]c2ccccc2c1N=Nc1ccc(F)cc1 | -11.1 | 30.2* | 2.4 | 0.1 | 4.0
O=C([C@@H]1[C@@H](CO)[C@@H]2Cn3c(ccc(-c4ccccc4)c3=O)[C@@H]2N1CCC(F)(F)F)N1CCOCC1 | 3.0 | -3.3 | 1.8 | 0.1 | 0.8
CCC(=O)N1C[C@H]2[C@@H](c3ccccc31)[C@H](CO)N2Cc1ccccc1Cl | -28.3 | 2.3 | 9.9 | -0.6 | -1.5
CN(Cc1cn(-c2ccccc2)nc1-c1ccc2c(c1)OCO2)Cc1nccn1C | -8.9 | 33.5* | -2.4 | 0.3 | -0.2
COc1ccc(OC)c(Nc2c3ccccc3nc3ccccc23)c1 | 33.7 | 40.4* | 9.9 | 0.3 | -4.2
CCCN1C[C@@H](C)[C@H](OC)CN(C)C(=O)c2cc(NC(=O)c3cccc(F)c3)ccc2OC[C@@H]1C | -7.2 | -1.8 | -9.9 | -0.3 | -3.3
CN(C)CCCCCCNC(=O)[C@@H]1C[C@@H]2C(=O)NCC(=O)N2[C@@H]1c1cccc(OCCO)c1 | 1.1 | -4.6 | 10.2 | -0.5 | -1.4
Cc1cc(C)nc(/N=C(\N)Nc2cccc(OCc3ccccc3)c2)n1 | 48.9 | 6.2 | -11.3 | 0.0 | -4.0
CN(C)CC(=O)N1[C@H](CO)[C@@H](c2ccccc2)C12CN(Cc1cc(F)ccc1F)C2 | -7.9 | 4.8 | -9.2 | -0.3 | -1.2
COc1ccc(NC(=O)N2CCN(c3ccc([N+](=O)[O-])cc3)CC2)cc1 | -8.2 | -0.3 | 2.2 | 43.4* | -5.2
SMILES | RAD52 anneal inh | AF4-AF9 inh | DENV2 CPE rescue | FGF22 binding | ERAP1 HTS inh
O=C1CCCCN1CC(=O)N1CCCC(Nc2ccc(F)c(F)c2)C1 (centres undefined) | -5.5 | -0.6 | 10.7 | 0.1 | -2.8
CO[C@@]1(NC(=O)CSCC#N)C(=O)N2C(C(=O)O)=C(CSc3nnnn3C)CS[C@@H]21 | -19.2 | -3.5 | 4.8 | 1.5* | -2.5
CCCN1[C@@H]2c3ccc(-c4ccccc4F)c(=O)n3C[C@@H]2[C@@H](CO)[C@@H]1C(=O)NCC | -9.6 | -0.9 | -13.6 | 0.2 | 0.0
COc1cccc(C(=O)N2C[C@H]3[C@@H](c4ccccc42)[C@H](CO)N3C(=O)c2ccc(F)cc2)c1 | -5.4 | -2.9 | 26.7* | / | 2.5
N#Cc1c(Nc2ccc(F)cc2)sc(C(=O)c2ccc(F)cc2)c1N | -8.0 | -1.9 | -5.3 | 0.3 | 10.9
CCC(=O)Nc1ccc2c(c1)OC[C@@H](C)N(C(=O)NC(C)C)C[C@@H](C)[C@H](OC)CN(C)C2=O | 18.8 | -12.2 | 15.6 | 0.2 | 3.5
O=C(CC1CC1)Nc1ccc2c(c1)[C@H]1C[C@@H](CC(=O)NC3CCCC3)O[C@@H](CO)[C@H]1O2 | -0.7 | -0.3 | 13.7 | 0.0 | 1.7
C[C@H]1CN([C@@H](C)CO)S(=O)(=O)c2ccc(C#Cc3cccc(F)c3)cc2O[C@H]1CN(C)CC1CC1 | -6.8 | 2.9 | -3.3 | -0.1 | -3.9
CC(=O)OCC(=O)[C@@]1(O)CC[C@H]2[C@@H]3CCC4=CC(=O)C=C[C@]4(C)[C@@]3(F)[C@@H](O)C[C@@]21C | -10.9 | -9.9 | -9.6 | 0.1 | 3.2
COc1ccc([C@@H]2CC=C(C(=O)O)[C@H](c3ccccc3F)N2S(=O)(=O)c2ccc(C)cc2)cc1OC | -14.2 | 2.9 | 35.6* | -0.1 | -0.4
O=C(COC(=O)c1ccc(O)cc1)NCC1CCCO1 (centres undefined) | -9.7 | -0.3 | 6.3 | 43.2* | -1.3
N#C[C@@H]1[C@@H](c2ccccc2-c2ccc(F)cc2)[C@@H](CO)N1c1ncc(-c2ccccc2)s1 | 2.3 | -1.3 | -3.9 | -0.1 | 4.0
O=C(CSCc1ccccc1)Nc1ccc(F)cc1F | -2.8 | -0.5 | 1.6 | -0.1 | 11.8
O=S(=O)(NCc1ccccn1)c1cc(C(F)(F)F)ccc1Cl | 4.7 | -0.4 | -5.6 | 43.3* | 1.9
Cc1nonc1CC(=O)N1CCCC(C(=O)c2cccc(C(F)(F)F)c2)C1 (centres undefined) | -12.5 | -0.3 | -2.6 | 46.0* | 2.4
CO[C@@H]1CN(C)C(=O)c2ccc(NC(=O)C3CC3)cc2OC[C@@H](C)N(C(=O)c2ccccc2F)C[C@@H]1C | 9.5 | -3.2 | 11.1 | -0.2 | -0.2
